VACV Venus inh: vaccinia inhibition (Venus reporter); AID 720580; Potency, µM (doses to about 36.5 µM), for the others: at the highest dose activity change, negative = inhibition, hits mostly inhibitors; actives 0.46% (n = 330,000); Vaccinia virus Venus reporter expression, fluorescence; calls by dose curve; tested in A549 cells; also: potency is read from the fitted curve at half-maximal effect; nearly all actives have a fitted effect of over 30% in size
FMDV antiviral: foot and mouth disease virus antiviral activity. FMDV antiviral cell-based qHTS. Potency, µM (doses to about 57.9 µM), without a hit: at the top dose activity change, negative = inhibition, most hits filed as inhibitors. actives 1.2% (n = 410,000). AID 1159524; calls by dose curve; tested in HEK293T cells; also: read-out not given here; potency is read from the fitted curve at half-maximal effect; nearly all actives have a fitted effect of over 45% in size
HCV inh: HCV inhibition; Huh7.5.1 HCVcc-Cre infection, luciferase reporter, 44 h; Potency, µM (top dose mostly 41.8 µM), inactives show top-dose activity change, negative = inhibition, actives largely listed as inhibitors; actives 3.4% (n = 340,000); AID 651820; active = well fitted inhibition curve with a large enough effect; inconclusive = small, poorly fitted or top-dose-only effect, or another doubt; inactive = no such curve, though single readings can be large or run the other way; also: potency is read from the fitted curve at half-maximal effect
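Luciferase read-out (15 sec integration) after a 15 min room-temperature substrate step quantifies HCVcc-Cre infection. Cells, 1,000 per well, had compound added 4 h post-plating, then virus at ~0.5 moi, and were cultured 44 h.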
Vaccinia mCherry: inhibitors of vaccinia virus infection (mCherry reporter signal); Vaccinia virus mCherry reporter infection, fluorescence; Potency, µM (doses to about 36.5 µM), for inactives: at the highest dose activity change, negative = inhibition, usual class: inhibitors; actives 0.63% (n = 310,000); AID 720579; calls by dose curve; tested in A549 cells; also: potency is read from the fitted curve at half-maximal effect; nearly all actives have a fitted effect of over 35% in size
HCMV inh: human cytomegalovirus inhibition; HFF cells, HCMV-luciferase reporter, 72 h; hits give low values; actives 4.5% (n = 410,000); activity change, negative = inhibition, % at 57.5 µM; AID 1259415; in the data active = activity change below about -60%; inconclusive = no clear call, values can overlap the other calls; inactive = above about -39%
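Compounds were evaluated in HFFs infected with an HCMV luciferase reporter virus (MOI 1 PFU/cell). Luciferase in lysates collected 72 h post infection served as the replication measure.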
* hit, by the source's call; i = inactive; ? = inconclusive; nt = no result given; + = active, no number. Most compounds without a hit are left out; they make up all but 7.3% or so of the library. % is scaled to controls: 0 for no effect and ±100 for the full control effect.

SMILES	VACV Venus inh	FMDV antiviral	HCV inh	Vaccinia mCherry	HCMV inh
O=C(Nc1ccc(Cl)cc1Cl)c1cc(S(=O)(=O)NCc2ccc3c(c2)OCO3)ccc1F	?	-5%	nt	?	?
CC(=O)OCCCNc1cc(SCc2ccco2)c2nonc2c1[N+](=O)[O-]	?	35µM*	0%	11µM*	10
Cc1cc(Nc2ccccc2)n2nc(C)c(-c3ccccc3)c2n1	nt	25%	?	nt	-18
CCN(CC)c1ccc(N=Cc2c(O)n(CCc3ccc(OC)c(OC)c3)c(=O)[nH]c2=O)cc1	-7%	6.3µM*	16%	-14%	31
COc1c(C=O)c2c(c(OC)c1OC)-c1ccc(OC)c(=O)cc1C(NC(C)=O)CC2 (configuration not stated)	?	-6%	0%	?	-68*
Cc1ccccc1Oc1nc2ccccn2c(=O)c1/C=C(\C#N)C(=O)Nc1c(C)n(C)n(-c2ccccc2)c1=O	-13%	22µM*	12%	i	38
COc1ccc(-c2cc(-c3nc4ccccn4c3NCc3ccccc3)ccc2OC)cc1	11µM*	3.5µM*	?	?	-79*
Cc1ccc(NC(=O)CN2C(=O)NC3(CCCCCCC3)C2=O)cc1C	-7%	-8%	-6%	-7%	59
CCOC(=O)[C@]12Cc3cc(C)ccc3[C@H]1N(C1CCCCC1)C(=O)c1ccccc12	?	7.9µM*	nt	?	-103*
C=CCN1C(c2ccc(Br)cc2)=CS/C1=C(/C#N)c1nnc(N2CCOCC2)n1-c1ccccc1	-7%	?	?	-11%	-80*
COC(=O)[C@H](CC(C)C)N(Cc1ccccc1)S(=O)(=O)N(Cc1ccccc1)[C@@H](CC(C)C)C(=O)OC	-10%	?	7%	-25%	-69*
COc1ccc(-c2c(C)c3ccc(O)c(CN4CCCCC4)c3oc2=O)cc1OC	-18%	-5%	nt	-10%	-10
CCOC(=O)c1ccc2c(c1)N(Cc1cccc(C(F)(F)F)c1)C(=O)c1ccccc1S2(=O)=O	0%	-15%	nt	-7%	-22
Cc1ccccc1-n1c(C)nnc1SC(C)C(=O)NCc1ccco1 (configuration not stated)	-16%	nt	nt	-26%	nt
O=C(Nc1cccc(C(=O)OCc2cc(=O)n3c4c(sc3n2)CCCC4)c1)c1cccc(F)c1	-14%	-14%	nt	-17%	-74*
CCOc1ccc2oc(C(=O)NCc3ccccc3CN3CCCC3)c(C)c2c1	nt	?	16µM*	nt	-9
CC(=O)Nc1ccc(NC(=O)C2Cc3c(-c4cccc(F)c4)ccnc3O2)cc1 (configuration not stated)	-9%	-2%	nt	22%	-21
CCOc1ccc(CCN2C(=O)C(=O)N([C@@H](CC(C)C)CN3CCC[C@@H]3CN3C(=O)C(=O)NC[C@@H]3Cc3ccccc3)C[C@@H]2CC(C)C)cc1	13µM*	?	-27%	-1%	-14
NC(=O)COC(=O)c1cc(=O)[nH]c2ccccc12	1%	14%	10µM*	-7%	-34
S=C(NCC1CCCO1)NC1CCCCC1 (configuration not stated)	nt	10%	16%	nt	-1
N/C(=N\OC(=O)c1ccccc1)c1ccccn1	-5%	10µM*	14%	i	0
CC1(Cc2cc(Cl)ccc2C(F)(F)F)C(=O)Nc2ccc(-c3ccc(F)c(Cl)c3)cc21 (configuration not stated)	-30%	0%	nt	i	-63*
CCCN(CCC)CCCNC(=O)c1cc2c(=O)n(CC)c3ccccc3c2s1	-14%	14%	7.9µM*	-14%	159
CC(C)(C)C(=O)Nc1sc2c(c1-c1nc3ccccc3[nH]1)CCCC2	nt	-6%	?	nt	-107*
O=C(O)CSC1=NS(=O)(=O)c2ccccc21	-7%	nt	nt	-5%	nt
SMILES	VACV Venus inh	FMDV antiviral	HCV inh	Vaccinia mCherry	HCMV inh
C=CCN1C(=O)/C(=C/c2ccc3c(c2)CCCN3CCC)C(=O)NC1=S	19%	32µM*	-8%	3%	121
CCOCCOC(=O)c1[nH]c2c(c1C)C(=O)CC(c1ccc(N(C)C)cc1)C2 (configuration not stated)	-26%	?	?	?	-25
CCN(CC)CC(O)c1cccn1-c1ccc(CNC(=O)NC(C)C)cc1 (configuration not stated)	nt	-3%	18%	nt	-66*
CCN(C(=O)CSc1nnc(Nc2cccc(C)c2C)s1)C1CCS(=O)(=O)C1 (configuration not stated)	-23%	-19%	22%	i	-7
COc1cccc(OC)c1C(=O)Nc1sc2c(c1C(N)=O)CCN(Cc1ccccc1)C2	-11%	?	-6%	i	-7
CCOC(=O)C(=O)c1c(C)cc2ccccn12	nt	13%	-18%	nt	-32
Nc1ccc2c3c(ccc([N+](=O)[O-])c13)CC2	-12%	-26%	nt	-20%	-69*
Cc1ccc2c(c1)N(C(=O)N1CCC(C(=O)NCCC3=CCCCC3)CC1)CC(C)O2 (configuration not stated)	2%	0%	nt	8%	3
O=C(Nc1ccc2c(c1)OCCO2)c1[nH]c(C(F)(F)F)nc1-c1ccccc1	-11%	-19%	nt	i	-74*
CCOc1ccccc1C(=O)Nc1cc2c(cc1N1CCCC1)n(CC)c(=O)n2CC	nt	?	?	nt	-35
CN1CCN(C(=O)c2ccc(Oc3ccc([N+](=O)[O-])cc3)cc2)CC1	1%	-29%	18%	0%	26
Cc1ccc2c(c1)cc1c(=O)n(CC(=O)NCc3ccco3)nc(C)n12	-4%	2%	nt	-10%	-39
CCc1ccc(-c2cc(C(=O)Nn3cnnc3)c3ccccc3n2)cc1	-5%	11µM*	11%	-14%	20
COc1ccc(CCNC(=O)c2cnc3ccc(C)cn3c2=O)cc1	-13%	-1%	nt	-18%	15
COc1ccc(NS(=O)(=O)c2ccc(N3CCOCC3)c(N)c2)cc1	nt	?	6.3µM*	nt	-70*
Cc1cccc(C(=O)CC(=O)c2cc(Cl)ccc2O)c1	nt	8%	?	nt	nt
CN(C)c1ccc(-c2ccc3ncnc(-n4ccnc4)c3c2)cc1	nt	-2%	nt	nt	nt
Cc1ccc(NC(=O)CN2CCC(Cc3ccccc3)CC2)cc1S(=O)(=O)N(C)C	nt	?	11µM*	nt	-22
COC(=O)c1ccc2nc(-c3ccco3)c(Cc3ccsc3)n2c1	nt	nt	nt	nt	85
N#CCCn1c(=O)c(-c2ccc(F)cc2)nc2cnc(N3CCNCC3)nc21	nt	-19%	nt	nt	nt
COc1ccc(C(=O)O/N=C(\N)c2ccccc2)c(OC)c1	-16%	-36%	?	2%	-78*
COc1ccc(CCNC(=O)c2cc3c(=O)n4ccccc4nc3n(CC3CCCO3)c2=N)cc1 (configuration not stated)	-8%	-23%	?	-11%	-29
COc1ccc(N2CCN(C(=O)c3nn(-c4ccc(C)cc4)c(=O)n(C)c3=O)CC2)cc1	-24%	4%	nt	-11%	-4
Oc1c(Cl)cccc1C=Nc1cc(C(F)(F)F)ccc1N1CCCC1	-18%	1%	-10%	nt	40
COc1cc2ccccc2cc1C(=O)N1CCN(c2ccccn2)CC1	1%	-13%	-2%	i	-63*
Cc1ccc(-n2c(SCC(=O)c3c(N)n(C)c(=O)n(C)c3=O)nc3sc4c(c3c2=O)CCCC4)c(C)c1	-16%	12%	?	5%	-68*
COCCNC(=O)[C@@]1(Sc2ccc(OC)cc2)CC(=O)N[C@@H]1c1ccc(OC)cc1	nt	nt	nt	nt	-12
